Assay results published in PubChem BioAssay.
Activity calls are given as the source filed them.

Assays:
[1] = test system: PRMT1 (protein arginine N-methyltransferase 1); assay: PRMT1 binders on small-molecule microarrays, primary screen, biochemical, small-molecule microarray, 635 nm fluorescence (AID 1088); conditions: small-molecule microarray binding, higher = more signal;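 further: binding of Prmt1 protein to compounds spotted on small-molecule microarray slides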
[2] = yeast growth modulation, basal conditions, primary screen, YJM789 clinical isolate, OD600, 24 h (AID 1089);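 further: growth of clinical yeast isolate S. cerevisiae YJM 789 seeded 1000 cells per well; test concentration not given here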; conditions: S. cerevisiae YJM789 growth, higher = more signal, called active from +8 up or from −8 down
[3] = fission yeast growth modulation, primary screen, strain 972, OD600, 24 h, no modulator (AID 1090);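 further: basal condition with compound alone and no growth modifier present; test concentration not given here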; conditions: S. pombe 972 growth, higher = more signal, called active from +8 up or from −8 down
[4] = S. cerevisiae growth modulation with rapamycin, primary screen, strain BY4716, OD600, 96 h (AID 1091); conditions: higher = more signal, called active from +8 up or from −8 down; further: test concentration not given here
[5] = biological target: Torsin-1A-interacting protein 2 (Homo sapiens) (UniProt Q8NFQ8); assay: LULL1 binders on small-molecule microarray, primary screen, cell lysate, human LULL1 lysate, 635/667 nm fluorescence (AID 1092); conditions: hLULL1 lysate binding, 635 nm fluorescence, higher = more signal;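 further: probe is lysate of COS7 cells overexpressing human LULL1; score merges per-feature 667 nm fluorescence with signal-to-noise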
Torsin-1A-interacting protein 2 (Homo sapiens), sequence (Q8NFQ8 whole entry, looked up): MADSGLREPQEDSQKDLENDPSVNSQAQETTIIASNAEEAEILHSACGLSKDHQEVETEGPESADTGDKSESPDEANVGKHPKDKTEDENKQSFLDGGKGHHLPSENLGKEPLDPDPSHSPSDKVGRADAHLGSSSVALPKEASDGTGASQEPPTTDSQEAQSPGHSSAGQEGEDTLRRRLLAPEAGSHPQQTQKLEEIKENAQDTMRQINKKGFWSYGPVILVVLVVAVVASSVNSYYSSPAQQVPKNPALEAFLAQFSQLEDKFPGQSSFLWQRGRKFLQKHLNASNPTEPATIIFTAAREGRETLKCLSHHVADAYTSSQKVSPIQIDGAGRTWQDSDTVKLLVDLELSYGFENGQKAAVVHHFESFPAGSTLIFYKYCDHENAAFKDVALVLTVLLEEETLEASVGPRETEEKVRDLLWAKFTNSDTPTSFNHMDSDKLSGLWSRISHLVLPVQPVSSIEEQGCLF

[6] = E. coli growth modulation, two-sided OD650, primary screen, E. coli filamentation project, strain DRC41, 24 h (AID 1093); conditions: OD650, 24 h, higher = more signal, called active from +8 up or from −8 down;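 further: MC1000 strain lacking acrAB efflux and sulA so SOS filamentation is blocked; test concentration not given here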
[7] = small-molecule microarray binders of probe aLefty2, primary screen, biochemical, biotinylated probe, 635/667 nm fluorescence (AID 1094); conditions: higher = more signal;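 further: score merges spot fluorescence near 667 nm with spot signal-to-noise ratio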
[8] = test system: Noggin (protein binding on small-molecule microarray); assay: Noggin binders on small-molecule microarray, primary screen, biochemical, 635/667 nm fluorescence (AID 1095); conditions: 635 nm fluorescence, higher = more signal;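 further: score merges 667 nm feature fluorescence with signal to noise over triplicate slides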
[9] = biological target: Neurogenic locus notch homolog protein 3 (Homo sapiens) (UniProt Q9UM47); assay: NOTCH3 binders on small-molecule microarray, primary screen, biochemical, 635/667 nm fluorescence (AID 1096); conditions: NOTCH3 binding, 635 nm fluorescence, higher = more signal
Neurogenic locus notch homolog protein 3 (Homo sapiens), sequence (Q9UM47 whole entry, looked up): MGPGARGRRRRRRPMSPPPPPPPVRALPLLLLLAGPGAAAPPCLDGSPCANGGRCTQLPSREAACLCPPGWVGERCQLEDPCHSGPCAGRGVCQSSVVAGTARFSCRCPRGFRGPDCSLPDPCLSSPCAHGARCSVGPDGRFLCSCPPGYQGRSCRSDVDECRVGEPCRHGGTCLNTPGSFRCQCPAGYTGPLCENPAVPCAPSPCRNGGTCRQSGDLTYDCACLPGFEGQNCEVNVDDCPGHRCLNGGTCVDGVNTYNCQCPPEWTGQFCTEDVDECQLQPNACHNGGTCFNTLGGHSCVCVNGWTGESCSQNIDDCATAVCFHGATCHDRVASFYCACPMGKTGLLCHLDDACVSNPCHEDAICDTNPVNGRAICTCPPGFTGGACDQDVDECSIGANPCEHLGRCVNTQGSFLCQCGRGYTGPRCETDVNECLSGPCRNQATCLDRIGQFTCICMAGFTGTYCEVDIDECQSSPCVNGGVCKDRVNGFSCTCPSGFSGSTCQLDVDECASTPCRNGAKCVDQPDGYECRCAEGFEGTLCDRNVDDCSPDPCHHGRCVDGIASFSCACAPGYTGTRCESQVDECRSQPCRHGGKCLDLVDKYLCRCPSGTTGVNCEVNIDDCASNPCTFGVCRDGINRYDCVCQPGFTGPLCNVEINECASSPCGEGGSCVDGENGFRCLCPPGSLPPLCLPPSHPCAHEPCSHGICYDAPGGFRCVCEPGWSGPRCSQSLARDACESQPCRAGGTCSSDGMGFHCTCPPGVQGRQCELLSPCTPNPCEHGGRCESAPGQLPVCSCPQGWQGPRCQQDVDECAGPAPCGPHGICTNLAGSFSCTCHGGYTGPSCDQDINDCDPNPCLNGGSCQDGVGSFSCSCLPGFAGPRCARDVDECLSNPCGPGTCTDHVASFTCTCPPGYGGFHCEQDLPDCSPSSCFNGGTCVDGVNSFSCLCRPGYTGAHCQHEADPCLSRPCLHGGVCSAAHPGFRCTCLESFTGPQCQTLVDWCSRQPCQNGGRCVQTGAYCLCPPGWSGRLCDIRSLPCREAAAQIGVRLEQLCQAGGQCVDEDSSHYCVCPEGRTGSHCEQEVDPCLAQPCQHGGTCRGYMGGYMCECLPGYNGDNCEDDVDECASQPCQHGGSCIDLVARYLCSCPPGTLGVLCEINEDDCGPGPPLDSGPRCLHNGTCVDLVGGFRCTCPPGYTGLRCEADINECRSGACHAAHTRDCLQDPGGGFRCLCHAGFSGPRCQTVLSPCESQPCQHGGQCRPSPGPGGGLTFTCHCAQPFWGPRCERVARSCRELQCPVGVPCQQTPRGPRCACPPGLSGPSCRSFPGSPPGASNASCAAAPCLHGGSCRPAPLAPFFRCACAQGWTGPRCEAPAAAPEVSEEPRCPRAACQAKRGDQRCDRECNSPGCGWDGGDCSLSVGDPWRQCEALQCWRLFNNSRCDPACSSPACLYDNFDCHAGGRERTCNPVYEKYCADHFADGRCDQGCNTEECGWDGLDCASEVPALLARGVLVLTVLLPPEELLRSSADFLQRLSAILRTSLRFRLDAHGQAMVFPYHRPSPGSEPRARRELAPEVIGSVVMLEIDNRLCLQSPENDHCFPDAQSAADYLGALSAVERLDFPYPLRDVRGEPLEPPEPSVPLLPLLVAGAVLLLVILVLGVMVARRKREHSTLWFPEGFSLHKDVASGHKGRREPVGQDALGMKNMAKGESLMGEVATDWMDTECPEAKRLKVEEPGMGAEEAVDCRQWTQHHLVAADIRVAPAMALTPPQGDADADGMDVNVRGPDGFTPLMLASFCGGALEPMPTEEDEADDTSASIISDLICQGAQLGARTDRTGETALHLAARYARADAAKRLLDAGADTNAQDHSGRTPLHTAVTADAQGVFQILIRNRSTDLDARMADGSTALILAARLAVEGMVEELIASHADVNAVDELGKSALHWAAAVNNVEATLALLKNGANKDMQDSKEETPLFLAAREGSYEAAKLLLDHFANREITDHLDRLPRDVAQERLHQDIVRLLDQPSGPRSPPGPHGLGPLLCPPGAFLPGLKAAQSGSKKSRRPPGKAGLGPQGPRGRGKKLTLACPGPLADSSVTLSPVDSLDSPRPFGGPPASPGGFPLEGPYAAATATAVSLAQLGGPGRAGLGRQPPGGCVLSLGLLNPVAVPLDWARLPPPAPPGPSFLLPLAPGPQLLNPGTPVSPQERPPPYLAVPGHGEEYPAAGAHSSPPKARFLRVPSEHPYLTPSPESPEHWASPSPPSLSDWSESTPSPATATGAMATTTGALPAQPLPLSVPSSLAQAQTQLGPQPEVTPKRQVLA

[10] = small-molecule microarray binders of probe aEGFR, primary screen, biochemical, biotinylated probe, 635/667 nm fluorescence (AID 1097); conditions: higher = more signal;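 further: probe is a biotinylated anti-EGFR antibody binding compounds printed on slides; score combines fluorescence near 667 nm and signal to noise of each spot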
[11] = test system: Plasmodium falciparum Sir2 (PF13_0152, Sir2A); assay: pfSir2 binders on small-molecule microarrays, primary screen, biochemical, small-molecule microarray, 635 nm fluorescence (AID 1098); conditions: small-molecule microarray binding, fluorescence 635 nm; higher = more signal;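 further: score merges spot fluorescence intensity with its signal-to-noise ratio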
[12] = small-molecule microarray binders of probe aDKK1, primary screen, biochemical, biotinylated probe, 635/667 nm fluorescence (AID 1099); conditions: higher = more signal;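 further: score merges 667nm spot fluorescence with signal to noise across triplicate slides; reference of the scale not given here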
[13] = small-molecule microarray binders of probe aCHRDL2, primary screen, biochemical, biotinylated probe, 635/667 nm fluorescence (AID 1100); conditions: higher = more signal
[14] = splicing luciferase reporter signal modulators, primary screen, spliceosome inhibition project, cell-based, HEK293, splice +/- reporter (AID 1101); conditions: luminescence, 24 h, higher = more signal, called active from +8 up or from −8 down;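 further: HEK293 cells carrying a splicing-competent luciferase reporter gene; test concentration not given here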
[15] = biological target: Fibroblast growth factor 10 (Homo sapiens) (UniProt O15520); assay: FGF10 binders on small-molecule microarrays, primary screen, biochemical, small-molecule microarray, 635 nm fluorescence (AID 1102); conditions: FGF10 binding, fluorescence 635 nm, higher = more signal
Fibroblast growth factor 10 (Homo sapiens), sequence (O15520 whole entry, looked up): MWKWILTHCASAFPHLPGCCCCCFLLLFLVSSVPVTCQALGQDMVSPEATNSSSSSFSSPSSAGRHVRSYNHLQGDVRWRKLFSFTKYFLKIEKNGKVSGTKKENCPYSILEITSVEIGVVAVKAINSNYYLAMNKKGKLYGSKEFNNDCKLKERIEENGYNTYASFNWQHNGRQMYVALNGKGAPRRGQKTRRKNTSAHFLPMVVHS

[16] = test system: glycogen synthase kinase-3 (GSK3A per assay name; protocol says GSK3B); assay: GSK3 binders on small-molecule microarrays, primary screen, biochemical, small-molecule microarray, 635 nm fluorescence, GSK3A (AID 1103); conditions: small-molecule microarray binding, fluorescence 635 nm; higher = more signal; further: the record names both GSK3A and GSK3B
[17] = biological target: Epidermal growth factor receptor (Homo sapiens) (UniProt P00533); assay: EGFR binders on small-molecule microarrays, primary screen, biochemical, small-molecule microarray, 635 nm fluorescence (AID 1104); conditions: EGFR binding, higher = more signal;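 further: score merges 667 nm emission intensity with spot signal to noise over triplicate slides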
Epidermal growth factor receptor (Homo sapiens), sequence (P00533 whole entry, looked up): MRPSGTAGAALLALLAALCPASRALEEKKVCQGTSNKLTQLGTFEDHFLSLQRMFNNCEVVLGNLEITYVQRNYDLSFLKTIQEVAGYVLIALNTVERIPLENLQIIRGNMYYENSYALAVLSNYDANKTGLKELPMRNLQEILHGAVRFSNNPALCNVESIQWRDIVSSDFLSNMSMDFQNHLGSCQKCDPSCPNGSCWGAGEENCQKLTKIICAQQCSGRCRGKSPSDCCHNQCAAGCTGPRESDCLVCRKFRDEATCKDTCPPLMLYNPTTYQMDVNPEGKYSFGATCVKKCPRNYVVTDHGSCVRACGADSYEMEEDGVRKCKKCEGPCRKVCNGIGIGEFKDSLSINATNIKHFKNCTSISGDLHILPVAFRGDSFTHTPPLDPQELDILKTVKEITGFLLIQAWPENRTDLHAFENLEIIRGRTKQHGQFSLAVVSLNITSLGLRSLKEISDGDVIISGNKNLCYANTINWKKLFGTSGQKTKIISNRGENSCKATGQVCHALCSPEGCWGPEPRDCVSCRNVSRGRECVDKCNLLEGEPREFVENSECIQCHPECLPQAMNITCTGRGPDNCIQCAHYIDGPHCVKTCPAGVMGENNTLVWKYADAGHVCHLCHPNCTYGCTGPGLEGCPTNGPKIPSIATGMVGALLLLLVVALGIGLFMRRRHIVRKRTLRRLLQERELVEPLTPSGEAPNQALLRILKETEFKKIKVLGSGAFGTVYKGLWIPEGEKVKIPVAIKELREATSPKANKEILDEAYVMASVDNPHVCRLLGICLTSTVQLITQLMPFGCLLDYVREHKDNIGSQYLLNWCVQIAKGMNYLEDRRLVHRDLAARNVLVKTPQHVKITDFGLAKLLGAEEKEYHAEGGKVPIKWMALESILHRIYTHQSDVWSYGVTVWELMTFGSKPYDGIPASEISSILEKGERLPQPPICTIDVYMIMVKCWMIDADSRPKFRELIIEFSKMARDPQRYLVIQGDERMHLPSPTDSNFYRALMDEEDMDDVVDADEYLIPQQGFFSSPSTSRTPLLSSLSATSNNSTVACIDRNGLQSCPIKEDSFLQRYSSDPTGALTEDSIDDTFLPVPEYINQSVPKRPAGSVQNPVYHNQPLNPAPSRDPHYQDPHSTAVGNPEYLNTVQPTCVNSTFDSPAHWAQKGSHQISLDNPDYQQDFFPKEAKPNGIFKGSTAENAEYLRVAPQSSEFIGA

[18] = biological target: Follistatin-related protein 3 (Homo sapiens) (UniProt O95633); assay: FSTL3 binders on small-molecule microarrays, primary screen, biochemical, small-molecule microarray, 635 nm fluorescence (AID 1105); conditions: FSTL3 binding, higher = more signal;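 further: score merges emission near 667 nm and signal to noise per printed spot across three slides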
Follistatin-related protein 3 (Homo sapiens), sequence (O95633 whole entry, looked up): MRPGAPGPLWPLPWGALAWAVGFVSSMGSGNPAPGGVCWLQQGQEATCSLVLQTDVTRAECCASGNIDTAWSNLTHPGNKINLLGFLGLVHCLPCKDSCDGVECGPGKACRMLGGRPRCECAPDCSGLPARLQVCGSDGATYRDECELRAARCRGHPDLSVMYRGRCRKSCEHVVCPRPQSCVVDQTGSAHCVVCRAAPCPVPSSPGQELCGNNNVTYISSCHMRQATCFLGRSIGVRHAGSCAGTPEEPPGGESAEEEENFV

[19] = biological target: Dickkopf-related protein 1 (Homo sapiens) (UniProt O94907); assay: DKK1 binders on small-molecule microarrays, primary screen, biochemical, small-molecule microarray, 635 nm fluorescence scan (AID 1106); conditions: DKK1 binding, higher = more signal;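 further: score merges emission near 667 nm with signal to noise over three replicate slides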
Dickkopf-related protein 1 (Homo sapiens), sequence (O94907 whole entry, looked up): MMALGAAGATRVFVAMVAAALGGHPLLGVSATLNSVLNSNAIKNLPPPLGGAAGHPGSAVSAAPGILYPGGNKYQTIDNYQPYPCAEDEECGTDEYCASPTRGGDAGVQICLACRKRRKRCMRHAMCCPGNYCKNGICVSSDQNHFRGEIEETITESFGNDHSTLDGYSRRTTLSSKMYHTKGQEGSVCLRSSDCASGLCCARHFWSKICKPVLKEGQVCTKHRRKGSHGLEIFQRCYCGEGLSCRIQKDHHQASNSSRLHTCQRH

[20] = test system: Inhibin beta A chain (activin A); assay: INHBA (activin A) binders on microarrays, primary screen, biochemical, small-molecule microarray, 635 nm fluorescence scan (AID 1107); conditions: small-molecule microarray binding, higher = more signal;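 further: mouse activin A protein probed at 4.33 µg/mL on printed slides; score merges bound-protein fluorescence near 667 nm with spot signal-to-noise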

SMILES | composite z-score [1] | z-score [2] | z-score [3] | z-score [4] | composite z-score [5] | z-score [6] | composite z-score [7] | composite z-score [8] | composite z-score [9] | composite z-score [10] | composite z-score [11] | composite z-score [12] | composite z-score [13] | z-score [14] | composite z-score [15] | composite z-score [16] | composite z-score [17] | composite z-score [18] | composite z-score [19] | composite z-score [20]
C[C@@H]1NC(=O)[C@@H](Cc2ccccc2)NC(=O)[C@@]23C(=O)N[C@@H](Cc4ccccc4)C2[C@H](C)[C@@]2(C)O[C@H]2C3/C=C/C/C=C\CNC1=O (stereo not given in full) | -1.06 | 0.378 (inactive) | 0.573 (inactive) | 0.783 (inactive) | 2.84 | -1.02 (inactive) | -0.218 | 0.972 | 0.354 | -0.168 | 1.02 | -0.259 | -0.17 | 0.138 (inactive) | -0.2 | -0.769 | -0.318 | 0.119 | 0.0252 | 1.16
COc1ccc([Si](C)(C)[C@@H]2[C@@H](CCO)O[C@]3(C(=O)N(Cc4cccc(NC(=O)[C@H](C)O)c4)c4ccccc43)[C@H]2C)cc1 | 1.54 | 1.84 (inactive) | 0.193 (inactive) | 34.6 (active) | 2.84 | -0.327 (inactive) | -0.159 | 0.474 | 0.662 | -0.152 | 1.42 | 1.09 | 0.0838 | -2.89 (inactive) | 1.08 | 1.27 | 0.0532 | 0.399 | 0.244 | -0.437
COc1cc2c(cc1O)C(C1CC1)N(Cc1cccc(OC(F)(F)F)c1)CC2 (stereo not given) | 0.694 | -2.19 (inactive) | -5.25 (inactive) | -2.53 (inactive) | 1.88 | 0.394 (inactive) | -0.0575 | -0.242 | -0.167 | 0.0009 | -0.102 | 0.149 | 0.542 | 0.654 (inactive) | -0.293 | -0.567 | -0.881 | -0.0671 | -0.248 | 1.45
CC(C)C(CO)N1C(=O)[C@@H]2C3C(=O)OCCC/C=C\[C@H]3OC23C=CCN(c2ccc4ccccc4c2)C(=O)[C@@H]13 (stereo not given in full) | -0.403 | -0.25 (inactive) | -1.45 (inactive) | -0.0641 (inactive) | 1.34 | -0.395 (inactive) | -0.0928 | -0.469 | 0.121 | -0.203 | 0.552 | -0.167 | 0.375 | -0.298 (inactive) | 0.0329 | -1.01 | -1.2 | -0.602 | -0.4 | 0.791
O=C(O)[C@@H]1[C@@H]2C(=O)N(c3ccccc3)C(=O)[C@@H]2C[C@@H]1Sc1ccccc1 | -1.41 | 0.752 (inactive) | 1.68 (inactive) | 1.53 (inactive) | 0.758 | -0.686 (inactive) | 0.251 | -1.71 | -1.56 | 0.196 | 1.61 | 0.638 | 0.519 | 0.393 (inactive) | -0.694 | -1.74 | -0.498 | -0.852 | -1.19 | 0.656
CCCCCC1=C2CNC(C)(C(=O)OC)C=C2C(C)C1=O (stereo not given) | -0.998 | 0.511 (inactive) | 1.7 (inactive) | 1.48 (inactive) | 1.14 | -0.67 (inactive) | 0.118 | -0.947 | -0.426 | -0.0581 | -0.0215 | 0.827 | 0.865 | 1.23 (inactive) | 0.0992 | -1.1 | -0.476 | -0.713 | -0.52 | 1.16
C=CC[C@@H](OC(=O)Nc1ccc(SC)cc1)c1ccc(O)c(F)c1 | 0.803 | -21.2 (active) | -19.9 (active) | -0.545 (inactive) | 0.724 | 1.81 (inactive) | 0.0276 | 0.713 | -0.0238 | -0.105 | 0.522 | 0.0488 | 0.404 | -1.79 (inactive) | 0.214 | -0.0142 | -0.361 | 0.155 | 0.183 | 0.77
C=CCNC(=O)[C@@H]1[C@H]2C(=O)O[C@H](c3ccccc3)[C@H](c3ccccc3)N2[C@H](c2ccc(OCCO)cc2)[C@@]12C(=O)N(C(=O)OCCOC)c1ccc(C#Cc3ccc(OC)cc3)cc12 | 1.49 | 1.59 (inactive) | 1.77 (inactive) | 6.26 (inactive) | 3.13 | 0.361 (inactive) | 0.0645 | 1.23 | 1.05 | -0.0974 | 1.29 | 0.0181 | 0.299 | -1.33 (inactive) | 0.753 | 1.27 | 0.356 | 1.34 | 0.489 | 0.688
COC(=O)[C@@]1(Cc2ccc(OC)cc2)[C@H]2c3cc(C(=O)N4CCCC4)n(CCc4c[nH]c5ccc(OC)cc45)c3C[C@H]2CN1C(=O)c1ccccc1 | 0.0079 | 0.425 (inactive) | 1.84 (inactive) | 4.15 (inactive) | 3.03 | -0.669 (inactive) | 0.722 | -0.0307 | 1.02 | 0.318 | 0.789 | 1.5 | 1.55 | -1.21 (inactive) | 0.591 | 1.14 | -0.0086 | 1.19 | -0.299 | 0.877
COCCCNC(=O)[C@@]1(Sc2ccc(C)cc2)CC(=O)N(C2Cc3ccccc3C2)[C@@H]1c1ccc(CO)cc1 | 0.585 | 0.0853 (inactive) | -1 (inactive) | -0.798 (inactive) | 3.11 | -1.27 (inactive) | -0.236 | -1.72 | -0.314 | -0.254 | 1.06 | 0.106 | 0.899 | -0.866 (inactive) | -1.39 | -0.429 | -0.787 | -1.42 | -1.76 | -0.115
